Measured values as given in PubChem BioAssay.
Activity calls are given as the source filed them.

Assays:
[1] = compound effects on lung adenocarcinoma cell viability – A549, calcein-AM fluorescence, 48 h, basal, profiling panel (AID 1162); settings: higher = more signal
[2] = compound effects on differentiated 3T3-L1 adipocyte viability – cell-based, 3T3-L1 adipocytes, calcein-AM fluorescence, 48 h, basal, profiling panel (AID 1163); settings: 3T3-L1 adipocytes viability, higher = more signal
[3] = compound effects on hepatocellular carcinoma cell viability – HepG2, calcein-AM fluorescence, 48 h, basal, profiling panel (AID 1164); settings: higher = more signal
[4] = compound effects on multiple myeloma cell viability – MM1S, calcein-AM fluorescence, 48 h, basal, profiling panel (AID 1165); settings: higher = more signal;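 also: viability of MM1S multiple myeloma cells under basal unstimulated conditions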
[5] = calcein-AM signal in unstimulated myeloma cells – cell-based, calcein-AM fluorescence, 48 h, PK04 Diversity Set, profiling panel (AID 1166); settings: RPMI8226 myeloma viability, higher = more signal;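 also: cells grown under basal conditions without added stimulus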
[6] = JC-1 mitochondrial signal, unstimulated HepG2 cells – cell-based, JC-1 fluorescence, 24 h, 100 nL compound, profiling panel (AID 1167); settings: HepG2 mitochondrial potential, higher = more signal
[7] = JC-1 mitochondrial signal, unstimulated adipocytes – cell-based, JC-1 fluorescence, 3T3-L1 adipocytes, 24 h, 100 nL compound, profiling panel (AID 1168); settings: JC-1 mitochondrial fluorescence, higher = more signal, called active from +8 up or from −8 down
[8] = JC-1 mitochondrial signal, unstimulated myeloma cells – cell-based, JC-1 fluorescence, RPMI8226, 24 h, 100 nL compound, profiling panel (AID 1169); settings: JC-1 mitochondrial potential fluorescence, higher = more signal
[9] = JC-1 mitochondrial signal, unstimulated MM1S myeloma – cell-based, JC-1 fluorescence, 24 h, 100 nL compound, profiling panel (AID 1170); settings: MM1S mitochondrial potential, higher = more signal
[10] = resazurin metabolic signal in A549 cells – cell-based, resazurin fluorescence, 24 h, PK04 Diversity Set, profiling panel (AID 1171); settings: A549 viability, higher = more signal, called active from +8 up or from −8 down
Also: test concentration not given here.

Compound	z-score [1]	z-score [2]	z-score [3]	z-score [4]	z-score [5]	z-score [6]	z-score [7]	z-score [8]	z-score [9]	z-score [10]
C=C(CCCC)/C(=C/C[C@@H](OC(C)=O)c1ccccc1OCCO)c1cnc2ccccc2c1	-0.865	1.79	-0.749	-2.72	-3.31	0.749	-1.17 (inactive)	-0.691	0.61	-1.21 (inactive)
COc1ccc(CCN2C(=O)[C@@]3(Cc4ccccc42)c2ccccc2C(=O)N(Cc2ccccc2C(F)(F)F)[C@H]3c2ccc(CO)cc2)cc1	-0.306	0.885	-0.863	0.122	-1.57	-0.739	-0.753 (inactive)	0.923	-1.59	0.639 (inactive)
CCOC(=O)C[C@H]1[C@H](OC(=O)Cc2ccc3c(c2)OCO3)[C@@H](NC(=O)c2ccc(-c3ccccc3)cc2)c2cc(OCCCO)ccc2N1C(=O)c1ccc2ccccc2n1	1.8	2.75	1.65	0.218	-0.472	2.72	0.61 (inactive)	-0.233	-0.903	0.562 (inactive)
COC(=O)[C@@]1(Cc2ccccc2)[C@H]2c3cc(C(=O)N(C)C)n(CCSCCO)c3C[C@H]2CN1C(=O)c1ccccc1	0.571	-0.0167	-0.0301	-0.614	-0.933	-1.37	-0.728 (inactive)	0.354	-0.229	0.0392 (inactive)
CCCCC=C[C@@H](NC(=O)Oc1cccc(C(F)(F)F)c1)c1ccccc1	-1.12	0.26	-0.568	-1.8	-3.36	-1.63	-0.585 (inactive)	-0.799	-1.1	-0.665 (inactive)
COCCCN1C(=O)[C@@]2(Cc3ccccc31)c1ccccc1C(=O)N(Cc1ccccc1C(F)(F)F)[C@H]2c1ccc(CO)cc1	-0.84	-1.15	-0.539	-0.155	-0.259	-0.451	0.801 (inactive)	0.799	0.148	-0.356 (inactive)
O=C(NCc1ccccc1)[C@@]1(CCS(=O)(=O)c2ccccc2)N=C(c2ccc(OCCCO)cc2)O[C@H]1c1ccccc1	0.364	-0.153	-0.203	-0.335	-0.672	1.17	0.802 (inactive)	-0.935	-1.58	-0.541 (inactive)
OC([C@@H]1CC(c2ccccc2)=NO1)[C@H]1CC(c2ccccc2)=NO1 (stereo not given in full)	1.51	0.222	1.59	0.703	-0.132	1.05	0.635 (inactive)	-0.847	0.439	1.04 (inactive)
C=CCOC(=O)[C@H]1[C@@H]2C(=O)O[C@@H](c3ccccc3)[C@@H](c3ccccc3)N2[C@@H](c2ccc(OCCOC(=O)[C@H]3C[C@H]4C(=O)N5CCC[C@H]5C(=O)N4[C@H]3c3ccc(O)cc3)cc2)[C@]12C(=O)Nc1ccc(I)cc12	0.321	1.47	-0.167	-0.484	-0.231	-0.518	-0.32 (inactive)	-0.00574	-0.286	-1.16 (inactive)
C=CC[C@@]1(C(=O)N(C)C)N=C(c2ccc(OCCCO)cc2)O[C@@H]1c1ccccc1N=[N+]=[N-]	0.459	-0.423	0.571	-0.761	-1.51	-0.328	1.04 (inactive)	-0.874	-1.31	-1.48 (inactive)
COCCn1c(C(=O)N2CCCC2)cc2c1C[C@H]1CN(C(=O)c3ccccc3)[C@@](Cc3ccc(F)cc3)(C(=O)OC)[C@@H]21	-1.27	0.25	-0.366	-1.21	-1.22	0.584	-0.757 (inactive)	-0.37	-1.37	0.409 (inactive)
O=C1OCCC/C=C\[C@H]2OC34C=CCN(Cn5nnc6ccccc65)C(=O)[C@H]3N(CCCCCCO)C(=O)[C@@H]4C12 (stereo not given in full)	1.06	0.469	1.42	1.8	-0.0474	0.733	0.932 (inactive)	-0.263	-1.14	0.818 (inactive)
C=CC[C@]1(C(=O)NCCCOC)N=C(c2ccc(OCCCO)cc2)O[C@H]1c1ccccc1N=[N+]=[N-]	-0.707	0.346	0.0592	-1.78	-1.47	0.111	1.06 (inactive)	-0.68	-0.114	0.393 (inactive)
CC(=O)n1cc(C(O)C2C=CC3C(=O)N(C)C(=O)C3N2Nc2ccccc2)c2ccccc21 (stereo not given)	-0.617	-0.652	-0.804	0.305	-1.25	-1.58	-0.454 (inactive)	-0.0553	0.118	-0.162 (inactive)
COc1ccc(C(=O)Nc2ccc(CN3C(=O)[C@@]4(O[C@@H](CCO)[C@H]([Si](C)(C)c5ccc(OC)cc5)[C@H]4C)c4ccccc43)cc2)cc1	-4.06	-0.736	-4.64	-2.64	-4.32	-2.53	1.16 (inactive)	-1.12	-2.2	-3.84 (inactive)
COC(=O)[C@@]1(Cc2ccc(F)cc2)[C@H]2c3cc(C(=O)N(C)C)n(Cc4ccc(S(C)(=O)=O)cc4)c3C[C@H]2CN1C(=O)c1ccccc1	-0.379	-0.631	0.137	0.373	-0.198	3.32	-0.224 (inactive)	0.059	0.125	-0.46 (inactive)
CCOC(=O)C[C@H]1[C@H](OC(=O)Cc2ccc3c(c2)OCO3)[C@@H](NC(=O)c2ccc3ccccc3c2)c2cc(OCCCO)ccc2N1C(=O)c1ccccc1	1.38	-0.377	0.778	-0.41	-0.377	1.27	1.14 (inactive)	0.621	-0.334	0.859 (inactive)
CN(C)CCCNC(=O)[C@@]1(C)c2ccccc2C(=O)N(Cc2cc(F)cc(C(F)(F)F)c2)[C@H]1c1ccc(CO)cc1	1.04	-0.0121	-0.746	-1.29	-0.167	0.845	0.235 (inactive)	0.521	-0.496	0.896 (inactive)
CCOC(=O)[C@H]1CC=C2CC1C(=O)N1CCC[C@@H]1[C@@H]2O[Si](C)(C)C(C)(C)C (stereo not given in full)	-1.63	0.312	-1.43	-2.85	-4.07	-2.25	-1.07 (inactive)	-1.06	0.167	3.69 (inactive)
COC(=O)[C@@]1(Cc2ccc(F)cc2)[C@H]2c3cc(C(=O)N(C)C)n(Cc4nc5ccccc5[nH]4)c3C[C@H]2CN1C(=O)c1ccccc1	-0.788	-0.0882	-0.49	-1.09	-0.184	-0.0736	-0.156 (inactive)	-0.207	-2.16	0.406 (inactive)
CC(=O)NCCCC[C@@H]1NC(=O)[C@@H]2C[C@H](C(=O)NCCCCN(C)C)[C@H](c3cccc(OCCO)c3)N2C1=O	0.0857	-0.749	-0.506	-0.589	-0.486	-0.085	-0.24 (inactive)	-0.569	-0.436	0.604 (inactive)
C=CCOC(=O)[C@@H]1[C@H]2C(=O)O[C@H](c3ccccc3)[C@H](c3ccccc3)N2[C@H](c2ccc(OCCOC(=O)[C@@H]3C[C@@H]4C(=O)N[C@@H](CCCC[N+](C)(C)C)C(=O)N4[C@@H]3c3cccc(OCCO)c3)cc2)[C@@]12C(=O)Nc1ccc(I)cc12	-0.477	0.788	-0.776	-2.78	-2.03	-0.605	0.902 (inactive)	-0.637	-1.22	0.504 (inactive)
CS(=O)(=O)CCOC(=O)C1=CC(CCCO)=CC(c2ccc(CN3CCCC3)cc2)N(Cc2cc3c(cc2Br)OCO3)C=C1C(=O)OCCS(C)(=O)=O (stereo not given)	1.94	-0.0958	-0.0078	-0.315	0.0614	3.02	0.771 (inactive)	0.00988	1.29	0.778 (inactive)
O=C1c2ccccc2[C@](Cc2ccccc2I)(C(=O)NC2CC2)[C@H](c2ccc(CO)cc2)N1Cc1ccccc1	0.465	-0.241	-0.236	-0.349	-0.253	0.478	0.174 (inactive)	-0.679	0.00466	1.47 (inactive)
O=C1O[C@H](c2ccccc2)[C@H](c2ccccc2)N2[C@H]1[C@@H](C(=O)O)[C@]1(C(=O)Nc3ccc(C#CC4=CCCCC4)cc31)[C@H]2c1ccccc1OCCO	-0.986	-1.21	-4.28	-3.3	-4.21	-3.56	1.39 (inactive)	-0.935	-1.68	-1.84 (inactive)
CN(C)C(=O)[C@]1(Cc2ccccc2CN=[N+]=[N-])N=C(c2ccc(OCCCO)cc2)O[C@@H]1c1ccccc1CN=[N+]=[N-]	-0.999	1.59	0.309	-2.26	-4.24	0.644	-0.735 (inactive)	-1.13	-0.0198	0.113 (inactive)
CC(=O)N1Cc2ccccc2C[C@@]2(COC(c3ccc(OCCCO)cc3)=N2)C1=O	1.23	1.93	2.01	-2	0.151	0.933	1.59 (inactive)	-0.894	-0.394	0.89 (inactive)
CCCCC(=C=CC[C@@H](O)c1ccccc1OCCO)CCO	0.499	0.337	0.595	-0.0292	0.181	0.251	-0.321 (inactive)	0.11	0.502	0.245 (inactive)
